# The whole screen tested about 69,000 compounds, of which about 8,600 (12%) showed an effect of 50% or more. This is one part of a sample in which strong results are shown more often than they occur.
# Test system: Plasmodium berghei
# Experiment: Screen against P. berghei liver stage (PbLuc), transformed with Luciferase, at 10uM
# Assay type: functional, HepG2
# Conditions: tested at 10 uM
row,SMILES,INHIBITION
1,CC(C)c1nc(CN(C)Cc2cnc(N3CCOCC3)nc2)no1,74.7%
2,COc1ccc2c(c1)CN(Cc1ccco1)C(=O)CCN2CC(C)(C)O,51.7%
3,COCc1nn(CC2CC2)c2c1CN(Cc1cncn1C)CC2,-88.6%
4,Cc1ccnc(NCCSc2nccn2C)n1,65.6%
5,CC(C)CCN1CCN(C(=O)c2c[nH]c(=O)[nH]2)CC1,-16.8%
6,O=c1c2sccc2nc2n1CCN(Cc1cccs1)CC2,-3.41%
7,COC(=O)CNC(=O)C12CCC(=O)N1c1cc(Cl)ccc1S2 (centres undefined),15.9%
8,O=C(O)CN(Cc1ccsc1)CC1CCCO1 (centres undefined),8.7%
9,CC(=O)N1CCCC(c2ccccn2)C1 (centres undefined),15.9%
10,CC(=O)N1N=C(c2ccccc2)OC1C(=O)NCCOc1ccccc1 (centres undefined),-12.2%
11,Cc1cnn(CC2CCCCN2C(=O)Cc2ccc(C#N)cc2)c1 (centres undefined),2.97%
12,CCOc1ccc(C(=O)N2CCCC2Cn2cc(C)cn2)cn1 (centres undefined),28.55%
13,CCOc1ccc(S(=O)(=O)Nc2cnc(OC)nc2OC)cc1,81.1%
14,CN1CCCN(C(=O)NCCNc2ncccn2)CC1,16.8%
15,Cc1nn(CC(O)CN2CCc3ccccc3C2)c(=O)c(C#N)c1C (centres undefined),-1.75%
16,CCC[C@@H]1CN(C(=O)c2cc(-c3cccs3)n(C)n2)C[C@H]1NS(C)(=O)=O,18.8%
17,Cc1oncc1C(=O)NCc1cc(=O)n2c(n1)CN(C)CCC2,16.5%
18,Cc1cc(C(=O)CN2CCN(c3ncccn3)CC2)c(C)n1C(C)C,26.4%
19,Cc1nc(CN2C(=O)CC[C@@H]3[C@H]2CCN3C2CCOCC2)cs1,50%
20,Cc1cccc(CN2CC[C@H]3CO[C@H](CNC(=O)N(C)C)[C@H]3C2)c1,-4.88%
21,CN(CC(=O)N1CCN(c2ccccn2)CC1)c1ccc(Cl)cn1,-36.6%
22,Cc1cnn(C2CCCN(C(=O)CCCOc3ccccc3F)C2)c1 (centres undefined),-27.8%
23,CC(=O)N1CCN(C(=O)CCCc2nnc(-c3ccccc3)o2)CC1,28.8%
24,c1ccc2oc(CN3CCCC3Cn3cncn3)nc2c1 (centres undefined),-4.94%
25,CC(C)NC(=O)NC[C@H]1OC[C@@H](NCc2ccccc2F)[C@@H]1O,58.5%
26,COC(=O)N1CCC(CNC(=O)C2CC2)CC1,-10.8%
27,CN(C)C(C(=O)N1CCSCC1)c1ccccc1F (centres undefined),32.8%
28,CCN1CCN(C2CCN(C(C(N)=O)c3ccc(F)cc3)CC2)C1=O (centres undefined),16.6%
29,CNCc1n[nH]c(=O)n1-c1ccccc1Oc1ccccc1,-107%

# Source: ChEMBL document CHEMBL4513216, “Probing the Open Global Health Chemical Diversity Library for Multistage-Active Starting Points for Next-Generation Antimalarials” (ACS Infect Dis, 2020)
